Test results reported in PubChem BioAssay (NCI).
This is part of a sample that, as a whole, favours compounds with a hit. Of some 83,000 tested, about 20% had one in any assay.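 How to read the values: 0–100, growth inhibition (40 = 60% inhibited); 0, no net growth; -100 to 0, cell death (-40 = 40% of starting cells died; -100 = all dead).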 A number with no mark means an inactive call. Activity calls are given as the source filed them. How the source made its calls: active means growth percent below 10; inactive means the rest.

Legend:
Experiment in all cases: NCI-60 one-dose screen, 48 h (100 = growth as untreated, 0 = no growth, -100 = all killed)
Details in all cases: 10 µM unless noted
NCI-H23 lung = tested on: NCI-H23 lung
NCI-H226 lung = tested on: NCI-H226 lung
NCI-H322M lung = tested on: NCI-H322M lung
HOP-62 NSCLC = tested on: HOP-62 NSCLC
NCI-H460 lung = tested on: NCI-H460 lung
HOP-92 NSCLC = tested on: HOP-92 NSCLC
NCI-H522 lung = tested on: NCI-H522 lung
A549/ATCC NSCLC = tested on: A549/ATCC NSCLC
786-0 renal = tested on: 786-0 renal
DU-145 prostate = tested on: DU-145 prostate
K-562 leukemia = tested on: K-562 leukemia
MALME-3M melanoma = tested on: MALME-3M melanoma
MDA-MB-231 breast = tested on: MDA-MB-231 breast
RXF 393 renal = tested on: RXF 393 renal
SF-268 CNS = tested on: SF-268 CNS
SF-295 CNS = tested on: SF-295 CNS
SF-539 CNS = tested on: SF-539 CNS
UACC-257 melanoma = tested on: UACC-257 melanoma
M14 melanoma = tested on: M14 melanoma

Cc1c(C(=O)O[C@H]2[C@@H]3[C@H](C)CC[C@H]3[C@]3(C)O[C@@]2(C2CCCCC2)C[C@H]3OC(=O)CO)ccc2ccccc12
growth (NCI-H23 lung): 35.2% | growth (NCI-H226 lung): 30.5% | growth (NCI-H322M lung): 70.5% | growth (HOP-62 NSCLC): 29.7% | growth (NCI-H460 lung): -36% (active) | growth (HOP-92 NSCLC): 10.9% | growth (NCI-H522 lung): 19.6% | growth (A549/ATCC NSCLC): 30.2% | growth (786-0 renal): 9.76% (active) | growth (DU-145 prostate): 58.7% | growth (K-562 leukemia): 7.53% (active) | growth (MALME-3M melanoma): 42.3% | growth (MDA-MB-231 breast): 33.2% | growth (RXF 393 renal): -31.7% (active) | growth (SF-268 CNS): 16% | growth (SF-295 CNS): 36.8% | growth (SF-539 CNS): 65.6% | growth (UACC-257 melanoma): 39.8% | growth (M14 melanoma): 36.2%

CN(CCCCCCCCNc1ccnc2ccccc12)Cc1ccc(-c2ccc(-c3ccc(C#N)cc3)s2)cc1
growth (NCI-H23 lung): 21.1% | growth (NCI-H226 lung): -66.9% (active) | growth (NCI-H322M lung): -66% (active) | growth (HOP-62 NSCLC): -11.2% (active) | growth (NCI-H460 lung): -76.3% (active) | growth (HOP-92 NSCLC): 44.8% | growth (NCI-H522 lung): -62.9% (active) | growth (A549/ATCC NSCLC): -60.7% (active) | growth (786-0 renal): -89.8% (active) | growth (DU-145 prostate): -67.3% (active) | growth (K-562 leukemia): -18.4% (active) | growth (MALME-3M melanoma): -80.7% (active) | growth (MDA-MB-231 breast): -80.1% (active) | growth (RXF 393 renal): -86% (active) | growth (SF-268 CNS): -76.6% (active) | growth (SF-295 CNS): -64.1% (active) | growth (SF-539 CNS): -89% (active) | growth (UACC-257 melanoma): -38.7% (active) | growth (M14 melanoma): -84% (active)

COc1cc2nc(Nc3ccc(F)cc3)nc(N)c2cc1OC
growth (NCI-H23 lung): 95.1% | growth (NCI-H226 lung): 81.7% | growth (NCI-H322M lung): 95.4% | growth (HOP-62 NSCLC): 112% | growth (NCI-H460 lung): 99.5% | growth (HOP-92 NSCLC): 63.9% | growth (NCI-H522 lung): 92% | growth (A549/ATCC NSCLC): 92.6% | growth (786-0 renal): 87.1% | growth (DU-145 prostate): 93.5% | growth (K-562 leukemia): 77.8% | growth (MALME-3M melanoma): 105% | growth (MDA-MB-231 breast): 81.7% | growth (RXF 393 renal): 54.5% | growth (SF-268 CNS): 90% | growth (SF-295 CNS): -2.33% (active) | growth (SF-539 CNS): 95.5% | growth (UACC-257 melanoma): 102% | growth (M14 melanoma): 107%

C=CCN1C(=O)[C@]2(SC1=S)[C@H](c1cccc(Cl)c1)CN(C)[C@]21C(=O)NC2C=CC(Cl)=C[C@H]21 (some centres not stated)
growth (NCI-H23 lung): 45.7% | growth (NCI-H226 lung): 43.4% | growth (NCI-H322M lung): 87.2% | growth (HOP-62 NSCLC): 63.9% | growth (NCI-H460 lung): 55.3% | growth (HOP-92 NSCLC): -6.48% (active) | growth (NCI-H522 lung): 41.3% | growth (A549/ATCC NSCLC): 41.9% | growth (786-0 renal): 24.8% | growth (DU-145 prostate): 48.8% | growth (K-562 leukemia): 22.9% | growth (MALME-3M melanoma): 35.7% | growth (MDA-MB-231 breast): 26.8% | growth (RXF 393 renal): 35.4% | growth (SF-268 CNS): 52.9% | growth (SF-295 CNS): 32.1% | growth (SF-539 CNS): 81.1% | growth (UACC-257 melanoma): 26.5% | growth (M14 melanoma): 29.9%

N=C(N)c1ccc(-c2ccc(-c3ccc(Cl)c(Cl)c3)o2)cc1
growth (NCI-H23 lung): 45.4% | growth (NCI-H226 lung): 90.5% | growth (NCI-H322M lung): -23% (active) | growth (HOP-62 NSCLC): 42.3% | growth (NCI-H460 lung): -68.8% (active) | growth (HOP-92 NSCLC): 58.9% | growth (NCI-H522 lung): 57.7% | growth (A549/ATCC NSCLC): -6.23% (active) | growth (786-0 renal): -91.1% (active) | growth (DU-145 prostate): 3.63% (active) | growth (K-562 leukemia): -30.2% (active) | growth (MALME-3M melanoma): 53.6% | growth (MDA-MB-231 breast): -61% (active) | growth (RXF 393 renal): 60.2% | growth (SF-268 CNS): 73.1% | growth (SF-295 CNS): -80% (active) | growth (SF-539 CNS): -89.1% (active) | growth (UACC-257 melanoma): 84.5% | growth (M14 melanoma): 11.8%

CCN(CC)CCNc1ccc(C)c2sc3cc(C)ccc3c(=O)c12
growth (NCI-H23 lung): 72.3% | growth (NCI-H226 lung): 95.5% | growth (NCI-H322M lung): 68.8% | growth (HOP-62 NSCLC): 62.9% | growth (NCI-H460 lung): 43% | growth (HOP-92 NSCLC): 25.2% | growth (NCI-H522 lung): 44.2% | growth (A549/ATCC NSCLC): 56.2% | growth (786-0 renal): 42.9% | growth (DU-145 prostate): 67% | growth (K-562 leukemia): -19.6% (active) | growth (MALME-3M melanoma): 72.5% | growth (MDA-MB-231 breast): 19.4% | growth (RXF 393 renal): 59.1% | growth (SF-268 CNS): 59.1% | growth (SF-295 CNS): 72.9% | growth (SF-539 CNS): 76.3% | growth (UACC-257 melanoma): 65.5% | growth (M14 melanoma): -46.2% (active)

COc1ccc(-c2cncnc2N)cc1OC
growth (NCI-H23 lung): 108% | growth (NCI-H226 lung): 107% | growth (NCI-H322M lung): 114% | growth (HOP-62 NSCLC): -100% (active) | growth (NCI-H460 lung): 98.6% | growth (HOP-92 NSCLC): 85.2% | growth (NCI-H522 lung): 105% | growth (A549/ATCC NSCLC): 97.5% | growth (786-0 renal): 107% | growth (DU-145 prostate): 114% | growth (K-562 leukemia): 103% | growth (MALME-3M melanoma): 111% | growth (MDA-MB-231 breast): 112% | growth (RXF 393 renal): 112% | growth (SF-268 CNS): 103% | growth (SF-295 CNS): 97.5% | growth (SF-539 CNS): 107% | growth (UACC-257 melanoma): 111% | growth (M14 melanoma): 103%

CS(=O)(=O)c1ccc(-c2[nH]c3ccc(F)cc3c2/C=N/NC(N)=S)cc1
growth (NCI-H23 lung): 38.1% | growth (NCI-H226 lung): 63.1% | growth (NCI-H322M lung): 48.8% | growth (HOP-62 NSCLC): 34.2% | growth (NCI-H460 lung): 3.52% (active) | growth (HOP-92 NSCLC): 55.8% | growth (NCI-H522 lung): 5.14% (active) | growth (A549/ATCC NSCLC): 18.4% | growth (786-0 renal): 40.3% | growth (DU-145 prostate): 22.1% | growth (K-562 leukemia): 6.76% (active) | growth (MALME-3M melanoma): 55.9% | growth (MDA-MB-231 breast): 13.7% | growth (RXF 393 renal): 1.16% (active) | growth (SF-268 CNS): 39.8% | growth (SF-295 CNS): 13.9% | growth (SF-539 CNS): -21.2% (active) | growth (UACC-257 melanoma): 63.3% | growth (M14 melanoma): 11.6%
